The list is not random: actives were taken first. Their share in the collection is about 3%.
TRAIL sens C8 – caspase-8 TRAIL sensitization | NB7+C8 cells + TRAIL, ATPlite viability luminescence | inhibition (viability loss, TRAIL sensitization), % at 10 µM | 360,000 tested, 1% active | AID 624354;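 active means compounds causing at least 50% loss of cell viability in the single-dose screen, relative to plate controls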
SENP8 block-1 – blocks the human protease SENP8. purified SENP8, Z-RLRGG-aminoluciferin cleavage, luminescence. inhibition, % at 10 µM. 330,000 tested, 1.2% active. AID 2540; in the data active means inhibition above about 50%
Target sequence (Q96LD8 whole entry, looked up): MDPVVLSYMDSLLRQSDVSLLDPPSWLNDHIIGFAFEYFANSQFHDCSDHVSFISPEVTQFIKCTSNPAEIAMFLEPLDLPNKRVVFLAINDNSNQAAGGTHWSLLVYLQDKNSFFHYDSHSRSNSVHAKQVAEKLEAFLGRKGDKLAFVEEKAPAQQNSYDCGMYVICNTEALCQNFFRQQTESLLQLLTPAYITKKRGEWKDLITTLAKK
PPC-1+TRAIL kill – compounds killing PPC-1 cancer cells with TRAIL present (potentiator screen, no TRAIL-free arm). PPC-1 cells + TRAIL, ATPLite viability luminescence. cell killing (% activity), % at 4 µM or 5 µM. 220,000 tested, 0.41% active;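 active means cell killing above 50% in the first pass at 4 µM, then a duplicate retest at 5 µM averaging 50% or more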
SENP8 block-2 – inhibitors of human SENP8 protease; recombinant SENP8, Nedd8 substrate fluorescence; inhibition, % at 20 µM; 360,000 tested, 0.64% active; AID 602440; in the data active means inhibition mostly above about 40%, no sharp cut-off; inactive means mostly below about 27%
SENP6 block – inhibitors of human SENP6 protease; 330,000 tested, 1.8% active; AID 2599; Recombinant SENP6 catalytic domain, aminoluciferin luminescence; inhibition, % at 10 µM; Q9GZR1;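 active means inhibition above about 50% at the single tested dose, limit read from the data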
SENP7 block – inhibitors of human SENP7 protease; recombinant SENP7, Z-RLRGG-aminoluciferin luminescence, 40 min; inhibition, % at 5 µM; 330,000 tested, 1.5% active; Q9BQF6; AID 434973;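 active means inhibition above about 50% at the single test dose, limit read from the data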
Target sequence (Q9BQF6 706-1050 limits assumed): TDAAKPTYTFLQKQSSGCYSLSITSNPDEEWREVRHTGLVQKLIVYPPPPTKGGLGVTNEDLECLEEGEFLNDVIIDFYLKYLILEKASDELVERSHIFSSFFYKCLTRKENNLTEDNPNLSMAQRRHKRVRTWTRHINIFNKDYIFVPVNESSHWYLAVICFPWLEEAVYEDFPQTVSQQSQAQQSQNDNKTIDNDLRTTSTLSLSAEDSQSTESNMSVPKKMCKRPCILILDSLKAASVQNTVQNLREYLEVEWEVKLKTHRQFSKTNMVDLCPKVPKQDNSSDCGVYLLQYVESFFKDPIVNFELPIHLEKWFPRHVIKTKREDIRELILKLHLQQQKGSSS
SENP8 conf – SENP8 (human) inhibition, single concentration confirmation; AID 624319; inhibition, % at 25 µM; shares compounds with SENP8 block-2; purified SENP8, Nedd8-AMC/pro-Nedd8 cleavage fluorescence, 30 min; 1,400 tested, 15% active; in the data active means inhibition mostly above about 39%, no sharp cut-off; inactive means mostly below about 34%
A number is an active result.

`O=C1c2ccc3c4c(ccc(c24)C(=O)N1c1cccc(O)c1)C(=O)N(c1cccc(O)c1)C3=O` gave TRAIL sens C8 48.8, SENP8 block-1 inactive, PPC-1+TRAIL kill inactive, SENP8 block-2 46.0, SENP6 block inactive, SENP7 block inactive and SENP8 conf inactive.
`O=C(COc1ccccc1F)OCC(=O)c1ccc([N+](=O)[O-])cc1` gave TRAIL sens C8 inactive, SENP8 block-1 inactive, SENP8 block-2 inactive, SENP6 block inactive and SENP7 block inactive.
Screening CCOC(=O)C1=C(O)C(=O)N(c2ccccc2)C1c1cccc([N+](=O)[O-])c1 (stereo unspecified) returned TRAIL sens C8 inactive, SENP8 block-1 inactive, PPC-1+TRAIL kill inactive, SENP8 block-2 40.2, SENP6 block inactive, SENP7 block inactive and SENP8 conf inactive.
`CC1=NN(c2ccc(C)c(C)c2)C(=O)C1C(c1cccc(O)c1)C1C(=O)N(c2ccc(C)c(C)c2)N=C1C` (stereo unspecified) gave TRAIL sens C8 inactive, SENP8 block-1 inactive, PPC-1+TRAIL kill inactive, SENP8 block-2 80.9, SENP6 block inactive, SENP7 block inactive and SENP8 conf 51.9.
`Cc1ccsc1/C=N/NC(=O)CO` gave TRAIL sens C8 inactive, SENP8 block-1 inactive, PPC-1+TRAIL kill inactive, SENP8 block-2 inactive, SENP6 block inactive and SENP7 block inactive.
`CC1(C)N=C(N)N=C(N)N1c1cccc(CN)c1` gave TRAIL sens C8 inactive, SENP8 block-1 inactive, PPC-1+TRAIL kill inactive, SENP8 block-2 inactive, SENP6 block inactive and SENP7 block inactive.
COc1cc(/C=C2\SC(=O)N(Cc3ccc(F)cc3)C2=O)cc([N+](=O)[O-])c1O was read as TRAIL sens C8 inactive, SENP8 block-1 inactive, PPC-1+TRAIL kill inactive, SENP8 block-2 40.5, SENP6 block inactive, SENP7 block inactive and SENP8 conf inactive.
COc1cccc(C=Nc2ccc3c(c2)OCCO3)c1O was read as TRAIL sens C8 inactive, SENP8 block-1 inactive, PPC-1+TRAIL kill inactive, SENP8 block-2 53.4, SENP6 block inactive, SENP7 block inactive and SENP8 conf inactive.
`CN1C(=O)N(C)c2cccc3cccc1c23` gave TRAIL sens C8 inactive, SENP8 block-1 inactive, SENP8 block-2 inactive, SENP6 block inactive and SENP7 block inactive.
For Cc1ccccc1C1=C/C(=C(\SS/C(C(=O)c2ccc(OCC(=O)O)c(Cl)c2Cl)=C2\C=C(c3ccccc3C)SS2)C(=O)c2ccc(OCC(=O)O)c(Cl)c2Cl)SS1 the results were TRAIL sens C8 inactive, SENP8 block-2 41.0 and SENP8 conf 55.6.
Screening Cc1cc(C)cc(N=C2NC(=O)/C(=C/c3cccs3)S2)c1 returned TRAIL sens C8 inactive, SENP8 block-1 inactive, PPC-1+TRAIL kill inactive, SENP8 block-2 inactive, SENP6 block inactive and SENP7 block inactive.
Screening CC(C)(C)OC(=O)NCCCCCNC(=O)c1nc[nH]c1C(=O)N1CCc2ccccc2C1 returned TRAIL sens C8 inactive, SENP8 block-1 inactive, SENP8 block-2 47.9, SENP6 block inactive, SENP7 block inactive and SENP8 conf 56.8.
O=C(Nc1cccc2ccccc12)/C(Cl)=C/c1ccccc1 was read as TRAIL sens C8 inactive, SENP8 block-1 inactive, PPC-1+TRAIL kill inactive, SENP8 block-2 inactive, SENP6 block inactive and SENP7 block inactive.
Screening O=C(NC1CCCCC1)Oc1ccccc1 returned TRAIL sens C8 inactive, SENP8 block-1 inactive, PPC-1+TRAIL kill inactive, SENP8 block-2 40.3, SENP6 block inactive, SENP7 block inactive and SENP8 conf inactive.
`O=C(Nc1ccc(N2CCN(Cc3ccccc3)CC2)cc1)c1cccnc1` gave TRAIL sens C8 inactive, SENP8 block-1 inactive, PPC-1+TRAIL kill inactive, SENP8 block-2 44.6, SENP6 block inactive, SENP7 block inactive and SENP8 conf inactive.
O=C(CN1CCc2ccccc2C1)N1CCN(S(=O)(=O)c2ccccc2)CC1 was read as TRAIL sens C8 inactive, SENP8 block-1 inactive, PPC-1+TRAIL kill inactive, SENP8 block-2 46.3, SENP6 block inactive, SENP7 block inactive and SENP8 conf inactive.
`O=C(CNC1CCN(Cc2ccccc2)CC1)Nc1ccc(S(=O)(=O)N2CCCCC2)cc1` gave TRAIL sens C8 inactive, SENP8 block-1 inactive, PPC-1+TRAIL kill inactive, SENP8 block-2 43.4, SENP6 block inactive, SENP7 block inactive and SENP8 conf inactive.
Screening CSc1nc2c(=S)[nH]c(=S)[nH]c2s1 returned TRAIL sens C8 inactive and SENP8 block-2 inactive.
Screening COc1ccc(C(CC(=O)O)NS(=O)(=O)c2ccc3c(c2)NC(=O)CO3)cc1 (stereo unspecified) returned TRAIL sens C8 inactive, SENP8 block-1 inactive, SENP8 block-2 inactive, SENP6 block inactive and SENP7 block inactive.
Screening COc1cc(C(c2c(C)[nH][nH]c2=O)c2c(C)[nH][nH]c2=O)ccc1OS(=O)(=O)c1ccc(C)cc1 returned TRAIL sens C8 inactive, SENP8 block-1 inactive, PPC-1+TRAIL kill inactive, SENP8 block-2 56.4, SENP6 block inactive, SENP7 block inactive and SENP8 conf inactive.
`Cc1[nH]c(=O)[nH]c(=O)c1C=CC(=O)NC(CO)CS(=O)Cc1ccccc1` (stereo unspecified) gave TRAIL sens C8 inactive and SENP8 block-2 inactive.
Screening COc1cc(C(=O)O/N=C(\N)c2ccncc2)cc(OC)c1OC returned TRAIL sens C8 inactive, SENP8 block-1 inactive, PPC-1+TRAIL kill inactive, SENP8 block-2 inactive, SENP6 block inactive and SENP7 block inactive.
Cc1ccc(C(=O)Nc2cccc(C(=O)N3CCOCC3)c2)cc1 was read as TRAIL sens C8 inactive, SENP8 block-1 inactive, PPC-1+TRAIL kill inactive, SENP8 block-2 inactive, SENP6 block inactive and SENP7 block inactive.
For CCCCCC(=O)NNC(=O)Nc1ccccc1 the results were TRAIL sens C8 inactive, SENP8 block-1 inactive, PPC-1+TRAIL kill inactive, SENP8 block-2 inactive, SENP6 block inactive and SENP7 block inactive.
Screening CCCC(=O)N1CCC1(C)C(=O)NS(=O)(=O)c1cc(C)ccc1F (stereo unspecified) returned TRAIL sens C8 inactive and SENP8 block-2 inactive.
`Clc1ccc(OCc2nc(-c3ccncc3)no2)c(Br)c1` gave TRAIL sens C8 inactive, SENP8 block-1 inactive, PPC-1+TRAIL kill inactive, SENP8 block-2 inactive, SENP6 block inactive and SENP7 block inactive.
CC1=NN(c2ccccc2)C(=O)C1C(=O)c1cc([N+](=O)[O-])cc([N+](=O)[O-])c1 (stereo unspecified) was read as TRAIL sens C8 inactive, SENP8 block-1 inactive, PPC-1+TRAIL kill inactive, SENP8 block-2 51.1, SENP6 block inactive, SENP7 block inactive and SENP8 conf inactive.
For CN(C)CCN(C(=O)c1ccc(N2C(=O)CCC2=O)cc1)c1nc2cc3c(cc2s1)OCO3 the results were TRAIL sens C8 inactive, SENP8 block-1 inactive, PPC-1+TRAIL kill inactive, SENP8 block-2 59, SENP6 block inactive, SENP7 block inactive and SENP8 conf 48.

Screening results deposited in PubChem BioAssay by Sanford-Burnham Center for Chemical Genomics.
